The values that follow come from PubChem BioAssay (NCATS).

Inconclusive results are not listed. The source made the active and inactive calls. Unless noted, the call rests on the fitted dose curve; in most records, active means well fitted curve in the direction sought with a large enough effect; inconclusive means small, poorly fitted or top-dose-only effect, or another doubt; inactive means no such curve, though single readings can be large; an effect the other way counts as inactive or inconclusive.

A short description of assay [1]: Validation screen for small molecules that induce genotoxicity in human embryonic kidney (HEK293T) cells expressing luciferase-tagged ELG1 (AID 493106). Further: 0% is about no effect. An outline of the steps:
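HEK293T cells expressing luciferase-tagged ELG1 were exposed to compound or DMSO vehicle for 16 hr at 37 °C, 5% CO2. Genotoxic stress raises ELG1 levels, so increased luciferase signal after ONE-Glo addition and 30 min at room temperature marks hits.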

Assay [2] can be described thus: qHTS for Inhibitors of Cell Surface uPA Generation: Validation Assay (AID 493164).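 Further: RAW 264.7 macrophage cells exposed to compound for 18 h; 0% is about no effect.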 In a few lines:
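RAW 264.7, 4000 cells/well, o/n plating; cpd 7-pt 1:5 dilution 2.45 nM–38.3 uM final; 18 h, 37 C/5% CO2; ATP-Lite, 5 s luminescence exposure.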

Assay [3] concerns the target Peptidyl-prolyl cis-trans isomerase NIMA-interacting 1 (Homo sapiens) (UniProt Q13526). The assay is described as follows: qHTS Validation Assay to Find Inhibitors of Pin1 (AID 504536; active means well fitted inhibition curve with a large enough effect in the polarisation, with a control signal flat, not every such curve was filed as active; the % refers to the polarisation;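 further: 0% = full Pin1 enzyme wells and -100% = no-enzyme wells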). An outline of the steps: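 Fluorescence polarization competition: compounds (titration) displace HiFluor-488-labeled Pin1-1b peptide from Pin1 (0.3 uM final) in pH 7.5 HEPES buffer with DTT, 10 min at room temperature; %Activity normalized to no-enzyme wells, curves fitted.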

The target of assay [4] is phosphoglycerate mutase (Leishmania major) (UniProt Q4Q090). Description: qHTS Validation Assay to Find Inhibitors of Phosphoglycerate Mutase (AID 504548). Further: series mostly up to about 58 µM; on the % scale 0 is the no-effect control and ±100 the full control effect. An outline of the steps: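 Lm PGAM 1.25nM final; 100 mM TEA pH 7.6, 5 mM MgCl2, 0.01% Tween-20; 45 min RT; Kinase-GloPlus, 10 min; end-point luminescence. Enzyme-free wells as negative controls.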
The target in assay [5] is Ubiquitin carboxyl-terminal hydrolase 1 (Homo sapiens) (UniProt O94782). The assay is described as follows: Inhibitors of USP1/UAF1: Pilot qHTS (AID 504865). Further: nearly all actives have a fitted effect of over 35% in size. Further: potency means the concentration at half of the fitted maximal effect. An outline of the steps: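 1nM USP1/UAF1 + cpd, 15 min RT; start w/ Ub-Rho 150nM final; kinetic FL 480/540 nm, 6 reads q60 s. Buffer 50mM HEPES pH 7.8, 0.5mM EDTA, 1mM TCEP, 0.01% Tween-20, 0.1 mg/ml BSA.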
Assay [6] can be described thus: qHTS for Inhibitors of ATXN expression: Validation (AID 588378). Further: nearly all actives have a fitted effect of over 75% in size. Further: potency means the concentration at half of the fitted maximal effect. An outline of the steps: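 Cells: HEK293-ATXN2-FFLuc, phenol-red free DMEM, 2 h attachment. Compound pin-transfer, 24 h, 37 degrees C, 5% CO2. CellTiter-Fluor 30 min, Ex405/Em525; Bright-Glo 5 min, luminescence 2 s exposure.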
Assay [7] in a line: Nrf2 qHTS screen for inhibitors: Validation (AID 493153; active means well fitted inhibition curve with a large enough effect in the main read-out, with a control signal flat, not every such curve was filed as active; further: potency means the concentration at half of the fitted maximal effect). Conditions: Potency: luciferase luminescence; viability change: measured here: cytotoxicity max response. An outline of the steps:
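A549 cells carrying an ARE-driven firefly luciferase reporter, in 5% FBS OPTI-MEM, were treated with compounds in concentration-response for 18-24 h at 37°C. Viability was read by CellTiter-Fluor fluorescence, then Nrf2 activity by luciferase luminescence.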

The nature of assay [8]: qHTS for Inhibitors of ATXN expression: Validation of Cytotoxic Assay (AID 588349). Further: potency means the concentration at half of the fitted maximal effect. An outline of the steps:
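HEK293 cells were dosed with titrated compounds for 72 hr at 37 degrees C. Viability was read by CellTiter Glo luminescence, with intracellular ATP as the marker of cell survival.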

The target of assay [9] is Thyrotropin-releasing hormone receptor (Homo sapiens) (UniProt P34981). Description: qHTS for Small Molecule Agonists and Allosteric Enhancers of Human TRH Receptor: Validation Screen for Agonists (AID 493127;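 active means calcium activation more than 3 SD above the typical response in the agonist read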;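 further: intracellular calcium rise by fluo-8 fluorescence before TRH EC20 addition; 0% is about no effect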). Particulars: TRH receptor agonist cell assay; at 2 µM; stronger effect = higher value. An outline of the steps:
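TRHR-expressing cells were plated overnight in serum-containing medium, then loaded with fluo-8 calcium dye at room temperature for 30 min–1.5 h. After a 10 s baseline, compound was pin-transferred and calcium fluorescence (ex 480/em 530) read kinetically for agonist response.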

For assay [10], the target named is Galactokinase (Homo sapiens) (UniProt P51570). The assay is described as follows: qHTS Validation Assay for Inhibitors of Human Galactokinase (GALK) (AID 493189). Further: 0% is about no effect. An outline of the steps: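 Luminescence from leftover ATP (Kinase-Glo Plus, 10 min) served as read-out after a 1 h room-temperature reaction of 5 nM GALK, 100 uM galactose and 35 uM ATP at pH8.0.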
Assay [11] can be described thus: Validation screen for small molecules that induce DNA re-replication in SW480 colon adenocarcinoma cells (AID 504364). Further: 0% is about no effect. In a few lines: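 SW480 cells seeded at 250 per well were exposed to compound or DMSO for 48 hr at 37 C, 5% CO2, then stained with Hoechst for 40 min. DNA content per nucleus was imaged (405 nm ex, 500-530 nm em).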
In assay [12] the target is DNA dC->dU-editing enzyme APOBEC-3G (Homo sapiens) (UniProt Q9HC16). The assay is described as follows: qHTS for inhibitors of Vif-A3G interactions: Validation (AID 588379). Further: 0% is about no effect. An outline of the steps: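 HeLa cells stably expressing Vif and A3G-eYFP, 700 cells/well, incubated overnight at 37 deg C, then exposed to compound overnight at 37 deg C. Inhibition of Vif-mediated degradation read as increased yellow fluorescence (Ex 488/Em 500-530) by laser-scanning cytometry.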

The target of assay [13] is Bile acid receptor (Homo sapiens) (UniProt Q96RI1). The assay is described as follows: qHTS assay for small molecule antagonists of farnesoid X receptor signaling (AID 588526; calls by dose curve; further: on the % scale 0 is the no-effect control and ±100 the full control effect). An outline of the steps:
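Concentration-response titrations were fitted to the Hill equation for half-maximal inhibition and maximal response, with data normalised to 50 uM chenodeoxycholic acid and DMSO control wells. Cells: FXR-UAS-bla HEK293T, dialyzed FBS.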

The target of assay [14] is Glucocorticoid receptor (Homo sapiens) (UniProt P04150). Description: qHTS assay for small molecule antagonists of glucocorticoid receptor signaling (AID 588533; active means well fitted inhibition curve with a large enough effect in the signal ratio, with a control signal flat, not every such curve was filed as active; the % refers to the signal ratio;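 further: cells stimulated with 2 nM dexamethasone as agonist; on the % scale 0 is the no-effect control and ±100 the full control effect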). In a few lines: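 Antagonist-mode qHTS: compound titrations added to GRE-bla HeLa cells, then dexamethasone 2 nM final; 18 h, 37 C. CCF4 FRET fluorescence normalized to dexamethasone and DMSO; IC50 from Hill fit.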

The target in assay [15] is Estrogen receptor (Homo sapiens) (UniProt P03372). Description: qHTS assay for small molecule agonists of estrogen receptor alpha signaling (AID 588514; calls by dose curve;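 further: 0% = vehicle only and 100% = reference agonist; nearly all actives have a fitted effect of over 70% in size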). In a few lines:
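ER-alpha-UAS-bla GripTite HEK 293 cells in medium with 2% charcoal/dextran-treated FBS were treated with compound titrations at 37 C for 18 hrs; beta-lactamase reporter read by CCF4 fluorescence after 2 hrs at RT.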

DNA dC->dU-editing enzyme APOBEC-3G (Homo sapiens), sequence (Q9HC16 whole entry, looked up): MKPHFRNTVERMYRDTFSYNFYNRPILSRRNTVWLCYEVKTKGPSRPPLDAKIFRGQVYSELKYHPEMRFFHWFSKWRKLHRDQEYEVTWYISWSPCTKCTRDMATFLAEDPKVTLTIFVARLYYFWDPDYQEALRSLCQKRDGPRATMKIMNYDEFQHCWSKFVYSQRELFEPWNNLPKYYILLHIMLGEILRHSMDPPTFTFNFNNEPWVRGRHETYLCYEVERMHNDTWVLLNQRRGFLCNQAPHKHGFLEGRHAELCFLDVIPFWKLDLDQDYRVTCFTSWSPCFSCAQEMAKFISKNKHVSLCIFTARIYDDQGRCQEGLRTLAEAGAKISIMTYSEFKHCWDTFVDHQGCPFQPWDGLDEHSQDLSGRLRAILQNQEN
Thyrotropin-releasing hormone receptor (Homo sapiens), sequence (P34981 whole entry, looked up): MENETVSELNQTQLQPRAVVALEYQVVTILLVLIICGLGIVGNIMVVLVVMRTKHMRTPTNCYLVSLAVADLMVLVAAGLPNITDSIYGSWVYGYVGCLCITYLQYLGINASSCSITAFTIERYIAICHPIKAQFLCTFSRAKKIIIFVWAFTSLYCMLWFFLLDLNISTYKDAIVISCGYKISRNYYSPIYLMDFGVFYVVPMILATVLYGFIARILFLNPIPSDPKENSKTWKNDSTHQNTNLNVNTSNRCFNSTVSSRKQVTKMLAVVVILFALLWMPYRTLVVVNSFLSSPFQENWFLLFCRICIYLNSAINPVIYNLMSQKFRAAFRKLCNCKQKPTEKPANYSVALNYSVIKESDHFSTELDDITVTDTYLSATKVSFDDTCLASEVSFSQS
phosphoglycerate mutase (Leishmania major), sequence (Q4Q090 1-553): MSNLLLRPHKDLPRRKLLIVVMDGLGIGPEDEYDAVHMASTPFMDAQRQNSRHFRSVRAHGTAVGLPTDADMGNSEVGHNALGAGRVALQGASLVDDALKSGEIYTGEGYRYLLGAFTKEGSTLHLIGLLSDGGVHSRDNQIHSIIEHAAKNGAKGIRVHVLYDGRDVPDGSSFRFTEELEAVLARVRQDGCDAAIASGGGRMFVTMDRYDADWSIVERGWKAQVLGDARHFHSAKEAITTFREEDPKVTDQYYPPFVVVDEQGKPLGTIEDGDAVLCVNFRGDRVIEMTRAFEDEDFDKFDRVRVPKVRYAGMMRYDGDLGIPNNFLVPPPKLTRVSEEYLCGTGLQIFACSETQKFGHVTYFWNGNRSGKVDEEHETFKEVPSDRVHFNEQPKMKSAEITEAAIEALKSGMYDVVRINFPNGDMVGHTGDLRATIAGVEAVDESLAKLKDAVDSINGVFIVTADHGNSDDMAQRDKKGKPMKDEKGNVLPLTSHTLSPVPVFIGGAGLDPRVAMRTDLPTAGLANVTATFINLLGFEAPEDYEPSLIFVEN
Peptidyl-prolyl cis-trans isomerase NIMA-interacting 1 (Homo sapiens), sequence (Q13526 whole entry, looked up): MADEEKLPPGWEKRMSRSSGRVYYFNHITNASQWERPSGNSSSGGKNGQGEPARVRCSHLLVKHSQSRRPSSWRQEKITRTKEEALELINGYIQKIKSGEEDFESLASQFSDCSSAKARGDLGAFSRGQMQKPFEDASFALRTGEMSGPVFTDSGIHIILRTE
Galactokinase (Homo sapiens), sequence (P51570 whole entry, looked up): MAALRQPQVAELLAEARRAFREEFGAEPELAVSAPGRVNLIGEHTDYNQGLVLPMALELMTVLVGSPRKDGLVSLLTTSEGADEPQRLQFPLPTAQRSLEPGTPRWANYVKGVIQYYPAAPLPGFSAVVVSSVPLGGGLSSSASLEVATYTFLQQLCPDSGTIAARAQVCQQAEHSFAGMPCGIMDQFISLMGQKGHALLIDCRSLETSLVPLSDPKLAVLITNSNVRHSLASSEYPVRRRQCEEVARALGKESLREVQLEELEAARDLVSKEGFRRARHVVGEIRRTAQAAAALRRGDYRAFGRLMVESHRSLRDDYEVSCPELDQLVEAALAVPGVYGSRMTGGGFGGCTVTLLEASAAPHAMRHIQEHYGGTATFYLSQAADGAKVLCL
Ubiquitin carboxyl-terminal hydrolase 1 (Homo sapiens), sequence (O94782 whole entry, looked up): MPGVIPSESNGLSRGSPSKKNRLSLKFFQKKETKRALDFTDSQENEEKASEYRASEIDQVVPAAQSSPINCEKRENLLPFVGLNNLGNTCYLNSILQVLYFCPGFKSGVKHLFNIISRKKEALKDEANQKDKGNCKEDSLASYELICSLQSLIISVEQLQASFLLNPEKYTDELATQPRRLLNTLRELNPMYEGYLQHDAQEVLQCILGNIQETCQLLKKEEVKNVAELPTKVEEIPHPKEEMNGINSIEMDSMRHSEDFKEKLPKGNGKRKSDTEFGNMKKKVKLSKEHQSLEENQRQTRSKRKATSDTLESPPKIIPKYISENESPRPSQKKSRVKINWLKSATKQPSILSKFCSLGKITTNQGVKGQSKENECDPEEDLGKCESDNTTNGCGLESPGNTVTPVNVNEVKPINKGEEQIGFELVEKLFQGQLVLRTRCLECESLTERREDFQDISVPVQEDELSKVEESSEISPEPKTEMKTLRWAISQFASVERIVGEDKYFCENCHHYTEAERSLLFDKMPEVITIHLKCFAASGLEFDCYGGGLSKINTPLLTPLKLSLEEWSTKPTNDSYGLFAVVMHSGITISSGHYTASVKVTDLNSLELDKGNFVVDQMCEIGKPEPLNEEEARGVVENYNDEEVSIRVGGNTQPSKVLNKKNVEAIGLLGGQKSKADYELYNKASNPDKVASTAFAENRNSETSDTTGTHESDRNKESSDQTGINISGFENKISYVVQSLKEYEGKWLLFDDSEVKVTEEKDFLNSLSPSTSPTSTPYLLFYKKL
Glucocorticoid receptor (Homo sapiens), sequence (P04150 whole entry, looked up): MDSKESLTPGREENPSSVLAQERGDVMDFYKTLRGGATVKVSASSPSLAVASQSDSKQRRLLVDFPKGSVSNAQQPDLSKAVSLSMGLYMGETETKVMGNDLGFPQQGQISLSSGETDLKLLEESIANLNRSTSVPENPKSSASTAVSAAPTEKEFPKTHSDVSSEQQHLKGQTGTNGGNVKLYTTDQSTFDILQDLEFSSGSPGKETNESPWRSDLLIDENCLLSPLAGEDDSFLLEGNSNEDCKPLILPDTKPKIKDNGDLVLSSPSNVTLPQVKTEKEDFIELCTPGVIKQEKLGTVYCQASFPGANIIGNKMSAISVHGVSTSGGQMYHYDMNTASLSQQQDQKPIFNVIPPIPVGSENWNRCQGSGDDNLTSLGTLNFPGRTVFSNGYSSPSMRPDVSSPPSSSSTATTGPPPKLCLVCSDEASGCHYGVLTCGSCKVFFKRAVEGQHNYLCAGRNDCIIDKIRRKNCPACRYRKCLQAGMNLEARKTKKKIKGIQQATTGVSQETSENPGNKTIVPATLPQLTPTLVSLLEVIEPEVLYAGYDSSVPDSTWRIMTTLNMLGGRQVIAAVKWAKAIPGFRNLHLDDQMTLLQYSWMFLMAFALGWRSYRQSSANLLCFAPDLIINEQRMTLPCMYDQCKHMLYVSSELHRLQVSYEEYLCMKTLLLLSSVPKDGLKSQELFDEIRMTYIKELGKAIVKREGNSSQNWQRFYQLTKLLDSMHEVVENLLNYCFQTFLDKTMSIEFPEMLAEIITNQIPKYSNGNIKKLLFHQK
Bile acid receptor (Homo sapiens), sequence (Q96RI1 whole entry, looked up): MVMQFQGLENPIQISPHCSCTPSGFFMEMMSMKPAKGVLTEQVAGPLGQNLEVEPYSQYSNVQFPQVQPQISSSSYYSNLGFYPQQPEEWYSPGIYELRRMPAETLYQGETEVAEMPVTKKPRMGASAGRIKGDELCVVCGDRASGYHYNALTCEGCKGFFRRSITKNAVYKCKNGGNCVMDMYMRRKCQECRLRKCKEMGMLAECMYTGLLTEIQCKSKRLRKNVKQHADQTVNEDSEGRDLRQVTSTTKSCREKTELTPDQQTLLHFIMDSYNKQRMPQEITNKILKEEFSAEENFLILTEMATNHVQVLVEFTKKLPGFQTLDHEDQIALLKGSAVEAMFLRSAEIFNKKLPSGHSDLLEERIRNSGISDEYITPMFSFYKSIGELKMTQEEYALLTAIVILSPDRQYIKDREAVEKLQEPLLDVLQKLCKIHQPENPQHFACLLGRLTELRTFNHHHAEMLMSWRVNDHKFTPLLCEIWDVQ
Estrogen receptor (Homo sapiens), sequence (P03372 whole entry, looked up): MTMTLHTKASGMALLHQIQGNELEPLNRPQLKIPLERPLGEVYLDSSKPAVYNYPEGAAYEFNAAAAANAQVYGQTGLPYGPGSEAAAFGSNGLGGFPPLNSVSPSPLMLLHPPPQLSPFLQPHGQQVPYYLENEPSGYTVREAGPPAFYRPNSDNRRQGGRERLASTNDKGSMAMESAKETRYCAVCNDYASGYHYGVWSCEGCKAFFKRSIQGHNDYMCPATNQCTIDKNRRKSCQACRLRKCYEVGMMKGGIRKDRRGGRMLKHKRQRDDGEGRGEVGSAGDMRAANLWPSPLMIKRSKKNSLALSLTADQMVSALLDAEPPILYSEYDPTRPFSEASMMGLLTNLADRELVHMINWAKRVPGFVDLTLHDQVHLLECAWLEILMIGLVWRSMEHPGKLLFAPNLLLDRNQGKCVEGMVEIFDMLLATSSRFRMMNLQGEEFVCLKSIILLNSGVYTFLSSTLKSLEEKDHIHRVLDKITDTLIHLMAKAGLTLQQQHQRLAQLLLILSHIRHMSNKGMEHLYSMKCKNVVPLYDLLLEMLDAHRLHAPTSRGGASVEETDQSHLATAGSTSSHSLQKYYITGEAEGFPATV

For `COc1cc2nc(N3CCCN(C)CC3)nc(NC3CCN(Cc4ccccc4)CC3)c2cc1OC`, the call in assay [1], in [2], in [3] and in [4] was inactive. Also, the Potency result in assay [5] is “inactive”. Also, the Potency in assay [6] was 7.94 µM (active).
Consider `CCN(CC)CCn1c(=O)c(Cc2ccc(OC)cc2)nc2ccccc21`, for which the compound was called inactive in assay [1], in assay [2], in assay [3] and in assay [4]. The Potency result in assay [7], in assay [5], in assay [8] and in assay [6] was “inactive” throughout. Moreover, the viability change in assay [7] was -5.84%.
In the case of `CCN1CCCC1CNC(=O)c1cc(S(N)(=O)=O)ccc1OC` (configuration not stated), the compound was classed as inactive in assay [1], in [2], in assay [10], in [11], in [3] and in assay [4]. For the same compound, the compound was called inactive in assay [12]. Also, the activation in [9] was 0.25% (inactive). In addition, the Potency result in assay [7], in assay [5], in [8] and in assay [6] was “inactive” each time. Besides, the viability change in assay [7] worked out at 7.94%.
Take `NC(=O)c1cccc(N)c1`: the call in assay [1], in assay [2], in assay [10], in assay [11], in [3] and in assay [4] was inactive. Besides, the result in [12] was inactive. The activation in [9] is 1.12% (inactive). Besides, the Potency entry in [7], in assay [5], in [8] and in [6] was “inactive” throughout. For the same compound, the viability change in assay [7] stood at 9.41%.
Regarding `CCCCS(=N)(=O)CCC(N)C(=O)O` (configuration not stated), the compound was called inactive in [1], in assay [2], in [10], in assay [11], in assay [3] and in [4]. For the same compound, the activation in assay [9] was -2.38% (inactive). Besides, the Potency entry in [7], in [5], in assay [8] and in [6] was “inactive” each time. In addition, the viability change in assay [7] amounted to 4.08%.
With `CC(=O)CC(c1ccccc1)c1c(O)c2ccccc2oc1=O` (configuration not stated), the Potency entry in assay [5] is “inactive”.
On to `CC1CC2C3CCC4=CC(=O)C=C[C@]4(C)[C@@]3(F)[C@@H](O)C[C@]2(C)[C@@]1(O)C(=O)CO` (some centres not stated), for which the result in assay [1], in [2], in assay [3] and in [4] was inactive. In assay [7], the Potency was 0.013 µM (active). The viability change in assay [7] was -3.14%. Besides, the Potency result in assay [5], in [8] and in assay [6] was “inactive” throughout.
Turning to `O=C(O)C1CCCN(CCC=C(c2ccccc2)c2ccccc2)C1` (configuration not stated), the compound was classed as inactive in assay [1], in [2], in assay [10], in [11], in assay [3] and in assay [4]. The compound was classed as inactive in assay [12]. Besides, the activation in assay [9] is 0.875% (inactive). For the same compound, the Potency entry in assay [7], in assay [5], in assay [8] and in assay [6] was “inactive” each time. The viability change in assay [7] was -7.12%.
Take `COC(=O)Nc1nc2ccc(Sc3ccccc3)cc2[nH]1`: in [5], the Potency result is “inactive”.
On the same count and under the same terms, as for `CCCCCCNC(=O)n1cc(F)c(=O)[nH]c1=O`, the entry is “inactive”.
For the compound `CCN(CC)CC#CCOC(=O)C(O)(c1ccccc1)C1CCCCC1` (configuration not stated), the compound was classed as inactive in assay [1], in assay [2], in assay [11], in assay [3] and in [4]. The activation in assay [9] was -7.56% (inactive). For the same compound, the Potency entry in [7], in assay [5] and in assay [6] was “inactive” each time. Besides, the viability change in [7] is -11.3%.
On to `CC(C)(C)NC(=O)[C@H]1CC[C@H]2[C@@H]3CC[C@H]4NC(=O)C=C[C@]4(C)[C@H]3CC[C@]12C`, for which the activation in assay [9] was 0.688% (inactive). The compound was classed as inactive in assay [10] and in assay [11].
Take `Cc1ccc(S(=O)(=O)N[C@@H](Cc2ccccc2)C(=O)CCl)cc1`: the compound was called inactive in assay [1], in assay [2], in [10], in [11], in assay [3] and in assay [4]. Besides, the activation in assay [9] was 2.5% (inactive). Also, the Potency in assay [5] is 44.7 µM (active); in assay [8], 14.1 µM (active); in assay [6], 22.4 µM (active).
On to `OCc1ccc(-c2nn(Cc3ccccc3)c3ccccc23)o1`, for which, in [9], the activation was 0.188% (inactive). The Potency result in [7], in assay [5] and in [8] was “inactive” each time. The viability change in [7] was 4.14%. The outcome in assay [2], in assay [10], in assay [11], in [3] and in [4] was inactive.
For the compound `N[C@@H](Cc1ccc(O)c(O)c1)C(=O)O`, the outcome in [1], in [2], in assay [4], in assay [13] and in [14] was inactive. The Potency result in assay [7], in [5], in assay [8] and in assay [6] was “inactive” each time. Also, in [7], the viability change was -3.54%.
Turning to `CC(=O)[C@H]1CC[C@H]2[C@@H]3CCC4=CC(=O)CC[C@]4(C)[C@H]3CC[C@]12C`, the compound was classed as inactive in assay [2], in [10], in assay [11], in [3], in [4] and in [12]. Also, the outcome in assay [15] was inactive. The Potency entry in [8] and in [6] was “inactive” throughout.
In the case of `COc1ccc(-c2ccc3cc(C(=O)O)ccc3c2)cc1C12CC3CC(CC(C3)C1)C2`, in assay [5], the Potency is 79.4 µM (active).
On to `CC1=C(C(=O)O)N2C(=O)[C@@H](NC(=O)C(N)c3ccccc3)[C@H]2SC1` (some centres not stated), for which the compound was called inactive in [1], in assay [2], in [10], in assay [11] and in [4]. In assay [9], the activation was 0% (inactive). Moreover, the Potency result in assay [7], in assay [5], in assay [8] and in assay [6] was “inactive” in each case. The viability change in assay [7] was found to be 3.05%.
